In PubChem BioAssay (NCATS):
Inconclusive results are not listed. Unmarked numbers belong to inactive results. Calls follow the shape of the dose curve; as a rule, active = well fitted inhibition curve with a large enough effect; inconclusive = small, poorly fitted or top-dose-only effect; inactive = flat fitted curve, though single readings scatter.

The compounds below were run against Aldehyde dehydrogenase, mitochondrial (Homo sapiens) (UniProt P05091) (assay: qHTS for Inhibitors of the Aldehyde Dehydrogenase Family (ALDH2) Primary screen (AID 2061308;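 also: plate controls were vehicle for no effect and reference inhibitor for full effect; nearly all actives have a fitted effect of over 55% in size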)). Settings: ALDH2 enzyme inhibition qHTS, 1536-well; series mostly up to 56 µM; activity change, negative = inhibition: at the top concentration.

SMILES | activity change, negative = inhibition [%]
O=C(Nc1ccc(Cl)c(Cl)c1)Nc1nc(-c2ccncc2)cs1 | 1.15
O=C(Nc1nnc(-c2ccco2)o1)c1ccncc1 | 16
Cn1nnnc1Sc1ncnc2scc(-c3ccc4ccccc4c3)c12 | 5.44
Cc1ccnc(NC(=S)NC2CCCN(c3cccc(C(F)(F)F)c3)C2)c1 (stereo not drawn) | -22.7
Cc1cnc(-c2ccccc2C(C)C)nc1NCc1ccc(C(N)=O)cc1 | 7.1
CC(C)(C)OC(=O)N1CCN(c2ccc(NCc3nnc(-c4ccc(C#N)cc4)o3)cc2)CC1 | -8.34
N#Cc1nc(-c2cccc3ccccc23)oc1NC1COC1 | 5.61
C#CCCC(=O)Nc1sc2c(c1-c1nc3ccccc3s1)CCNC2 | -20.5
CC(=O)Nc1ccc(NC(=O)c2cnn3c(C)cc(C)nc23)cc1 | 4.05
CC(=O)Nc1sc2c(c1-c1nc3ccccc3s1)CCCN(C(C)C)C2 | -1.23
COc1ccc(Oc2c(Cl)cnn(-c3cc(C)cc(C)c3)c2=O)cc1 | 3.23
Cc1cc(C)nc(NC(=S)N2CCN(c3nccc(C(F)(F)F)n3)CC2)c1 | -12.8
O=C(Nc1ncc(Cc2ccccc2)s1)c1ccc(-c2cccc([N+](=O)[O-])c2)o1 | 0.144
c1c[nH]c(CNc2ncnc3ccc(-c4ccc5c(c4)OCO5)cc23)n1 | -10.8
CN(CCC1CCCO1)c1ncnc2ccc(-c3ccc4c(c3)OCO4)cc12 (stereo not drawn) | 15.3
Cc1ccc(N(C)S(=O)(=O)c2ccc3c(c2)CCC(=O)N3)cc1C | 0.64
FC(F)(F)c1ccc(CNc2nc(-c3ccccc3C(F)(F)F)nc3ccccc23)cc1 | -28
CCCn1c(-c2ccc(F)cc2)nc2c(NCC(C)(C)CN(C)C)nc(C)nc21 | 10.6
